Assay outcomes: PubChem BioAssay, National Center for Advancing Translational Sciences (NCATS)
AMA1-RON2 inh = disrupts binding of P. falciparum AMA1 to RON2; Potency, µM (titrated, usually from 58.2 µM), for inactives: at the top dose activity change, negative = inhibition, actives largely listed as inhibitors; AID 720542; 360,000 tested, 0.2% active; AlphaScreen AMA1-biotinylated RON2 peptide binding;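 also: 0% = vehicle wells and -100% = peptide control; nearly all actives have a fitted effect of over 45% in size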
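AMA1 (3D7) with his tag at 25 nM final met compounds first, then biotinylated RON2 peptide at 25 nM; detection used donor plus acceptor beads, 10 µg/mL apiece, read by AlphaScreen after 30 min at room temperature.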
FMDV antiviral = foot and mouth disease virus antiviral activity; Potency, µM (top dose mostly 57.9 µM), inactives show at the top dose activity change, negative = inhibition, most hits filed as inhibitors; AID 1159524; 410,000 tested, 1.2% active; FMDV antiviral cell-based qHTS; calls by dose curve; tested in HEK293T cells; also: read-out not given here; nearly all actives have a fitted effect of over 45% in size
AmpC detergent = blocks E. coli AmpC beta-lactamase in detergent assay | 370,000 tested, 0.041% active | AID 485294 | P00811 | AmpC hydrolysis of nitrocefin, absorbance 480 nm, 0.01% Triton | Potency, µM (highest dose often 114 µM), for inactives: top-dose activity change, negative = inhibition, most hits filed as inhibitors;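 also: 0% = no-compound wells and -100% = no-enzyme wells; nearly all actives have a fitted effect of over 25% in size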
Target sequence (P00811 whole entry, looked up): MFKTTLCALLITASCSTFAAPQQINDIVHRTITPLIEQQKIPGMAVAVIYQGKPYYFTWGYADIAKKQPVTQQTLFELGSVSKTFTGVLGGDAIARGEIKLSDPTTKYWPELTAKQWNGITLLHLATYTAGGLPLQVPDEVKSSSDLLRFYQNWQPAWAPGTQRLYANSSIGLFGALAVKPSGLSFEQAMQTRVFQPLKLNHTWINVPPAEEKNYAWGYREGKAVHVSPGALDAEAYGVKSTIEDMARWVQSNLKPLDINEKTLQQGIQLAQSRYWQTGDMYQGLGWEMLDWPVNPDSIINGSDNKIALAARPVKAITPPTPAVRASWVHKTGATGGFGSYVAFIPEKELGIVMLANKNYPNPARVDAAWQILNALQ
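AmpC (5.3 nM in the dispensed reagent) in 20 mM phosphate pH 7.0 with 0.01% (detergent screen) or 0.0001% Triton X-100 was preincubated with compounds for 15 min at room temperature. Nitrocefin was then added from an 800 uM solution, and hydrolysis was followed at 480 nm.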
Sm TGR block = inhibitors of Schistosoma mansoni thioredoxin glutathione reductase | 360,000 tested, 3% active | purified TGR, DTNB reduction, TNB absorbance 405 nm | Potency, µM (highest dose often 114 µM), for the others: at the highest dose activity change, negative = inhibition, usual class: inhibitors; also: nearly all actives have a fitted effect of over 60% in size
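Kinetic colorimetric format: TGR-catalysed, NADPH-driven DTNB reduction monitored via TNB absorbance. Enzyme dispensed at 20 nM; compound exposure 15 min at room temperature before reaction start.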
AmpC no deterg = inhibitors of E. coli AmpC beta-lactamase without detergent; P00811; AmpC nitrocefin hydrolysis, absorbance 480 nm, 0.0001% Triton; Potency, µM (titrated, usually from 57.1 µM), for inactives: top-dose activity change, negative = inhibition, hits mostly inhibitors; 330,000 tested, 0.52% active; AID 485341;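 also: plate controls were no compound for no effect and no enzyme for full effect; nearly all actives have a fitted effect of over 20% in size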
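AmpC (5.3 nM in the dispensed reagent) in 20 mM phosphate pH 7.0 with 0.01% (detergent screen) or 0.0001% Triton X-100 was preincubated with compounds for 15 min at room temperature. Nitrocefin was then added from an 800 uM solution, and hydrolysis was followed at 480 nm.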
* hit, by the source's call; ? = inconclusive; nt = no result given. Compounds with a hit are over-represented: about 4.1% of the library has one in this group of screens. Unless noted, calls follow the shape of the dose curve; as a rule, active = well fitted curve in the direction sought with a large enough effect; inconclusive = small, poorly fitted or top-dose-only effect, or another doubt; inactive = no such curve, though single readings can be large; an effect the other way counts as inactive or inconclusive. Unless noted, % is scaled to controls: 0 for no effect and ±100 for the full control effect; potency is read from the fitted curve at half-maximal effect.

SMILES	AMA1-RON2 inh	FMDV antiviral	AmpC detergent	Sm TGR block	AmpC no deterg
COc1cc2c(cc1OC)C(c1ccc(-c3ccccc3Cl)o1)=NCC2	?	-11%	2%	1%	48%
COc1ccccc1C1C(C(=O)Nc2ccccc2)=C(C)Nc2nc(-c3ccccc3)nn21 (stereo not given)	nt	-30%	7%	6%	nt
CCc1c(C#N)c(SCCC(=O)Nc2cccc(OC)c2)nc2c1C(=O)CC(C)(C)C2	-4%	-22%	-7%	2%	-23%
CCC(C(=O)Nc1cccc(C#N)c1)n1nc(-c2ccccc2)ccc1=O (stereo not given)	nt	-18%	-1%	1%	nt
Oc1cccc(C=Nc2cccc3ccccc23)c1O	?	6%	-10%	7.9µM*	-53%
COc1ccc(C2NC3=C(CCCC3)C(C#N)(C#N)C2(C#N)C#N)cc1 (stereo not given)	nt	nt	5%	1.8µM*	-21%
CNC(=O)COC(=O)c1cc(-c2ccco2)nc2ccccc12	?	-3%	2%	2.8µM*	-4%
Cc1ccc(Cl)cc1-n1ncc2c(Nc3cccc(C)c3C)ncnc21	nt	?	2%	11%	nt
CCOc1ccc(N(CC)C(=O)COc2cc(=O)n(C)c3ccccc23)cc1	-8%	-9%	?	-4%	25µM*
CCC(CO)[n+]1c(C)cc(/C=C2\Sc3ccccc3N2Cc2ccccc2)cc1C (stereo not given)	6%	10µM*	2%	-5%	34%
Cc1c(O)ccc2cc(S(=O)(=O)c3ccccc3)c(=O)oc12	4%	-5%	-1%	-28%	-15%
COc1ccc(CCNC(=O)CCc2c(C)c3ccc(O)c(C)c3oc2=O)cc1	nt	-3%	14%	2%	nt
CCOc1cc(C2C(C#N)=C(N)OC(C)=C2C(C)=O)cc(Br)c1O (stereo not given)	-11%	nt	-8%	50µM*	-21%
CCc1cccc(NS(=O)(=O)c2cc(-c3cnc(C)o3)ccc2OC)c1	nt	68%	-12%	-5%	nt
Cc1ccc(S[C@@H](CCN2CC[C@H](C)CCC2=O)c2ccccc2)cc1	-4%	-9%	-16%	0%	72%
C=CCn1c(SCc2ccc(C(=O)Nc3nccs3)cc2)nnc1-c1ccc(C)c(Cl)c1	37%	28µM*	?	1%	-17%
O=C(COc1ccc2ccccc2c1)Nc1ccc(S(=O)(=O)N2CCCCCC2)cc1	-12%	-15%	1%	-6%	18µM*
CCOc1ccc(CNC(=O)CCC(=O)N2CC3CCCN3c3ccccc32)cc1 (stereo not given)	nt	-21%	?	4%	nt
O=C(NC1(C(F)(F)F)Oc2ccc(Cl)cc2O1)N1CCC2(CC1)OCCO2 (stereo not given)	24%	-15%	5%	45µM*	-23%
O=C(CCC(=O)N1CCCc2ccccc21)N1CCN(S(=O)(=O)c2ccccc2)CC1	22%	-21%	?	-2%	47%
CCCCn1nnnc1SCC(=O)NCc1ccco1	-4%	-5%	2%	40µM*	nt
CCc1ccc(N2C(=O)CC(N3CCC(C(=O)OC)CC3)C2=O)cc1 (stereo not given)	-3%	-15%	-12%	56µM*	-27%
COc1ccc(NC(=O)CC(c2ccccc2)c2ccco2)cc1 (stereo not given)	-2%	29%	-2%	40µM*	-59%
Oc1ccc(-c2cccnc2)cc1CNC1CN2CCC1CC2 (stereo not given)	nt	-10%	nt	nt	nt
O=C(NCCO)C(=O)Nc1c2c(nn1-c1ccc(F)cc1)CSC2	nt	-10%	4%	-20%	nt
SMILES	AMA1-RON2 inh	FMDV antiviral	AmpC detergent	Sm TGR block	AmpC no deterg
Cc1cccc(NC(=O)C(NS(=O)(=O)c2ccc3c(c2)CCC(=O)N3)c2ccccc2)n1 (stereo not given)	14%	-25%	-6%	3%	25µM*
COc1cccc(CN2CCN(Cc3ccc(O)c(OC)c3)CC2CCO)c1 (stereo not given)	-10%	5%	-3%	35µM*	8%
COc1cccc(N/C(SCc2cccc([N+](=O)[O-])c2)=C(/C#N)C(N)=O)c1	-8%	35µM*	-8%	-4%	-25%
COC(=O)C1C(=O)c2c([nH]c(C(=O)OC3CCCC3C)c2C)CC1C (stereo not given)	-6%	27%	?	-1%	7.1µM*
COc1cc(/C=C2\SC(=S)N(CCC(=O)N3CCCCC3)C2=O)cc(OC)c1OC	4%	28µM*	?	-2%	30%
CCOc1ccc(/C=C/c2nc(C#N)c(NC(C)CC)o2)cc1 (stereo not given)	nt	1%	12%	-2%	nt
Cc1cccc(C(=O)NCCc2csc(C)n2)c1	3%	4%	-11%	-1%	3.5µM*
COc1ccc(NC2CC(=O)N(c3cccc([N+](=O)[O-])c3)C2=O)cc1 (stereo not given)	-7%	-11%	-3%	56µM*	-30%
O=C(Cn1c(=O)oc2cc(S(=O)(=O)N3CCCCCC3)ccc21)Nc1ccc(F)cc1F	nt	-18%	23%	-12%	nt
CC1Cc2ccccc2N1CC(=O)Nc1ccc(N2CCOCC2)cc1 (stereo not given)	-18%	17%	-6%	-3%	18%
Cc1cc(=O)n(Cc2ccccc2Cl)c2c1c(C)nn2-c1ccccc1	nt	-8%	1%	-7%	nt
CCCCNc1c(-c2cccc(-c3cc(C(C)=O)cs3)c2)nc2ccc(C)cn12	-19%	?	-8%	-1%	20%
COc1ccccc1-c1noc(CCCC(=O)N2CCOCC2)n1	0%	-7%	-9%	2%	0%
COc1ccccc1CN1CCC(n2cc(C(=O)N3CCCCC3)nn2)CC1	nt	-11%	nt	nt	nt
CCOC(=O)C1=C(C)N(c2ccc(C)cc2)C(=O)/C1=C\c1ccc(O)c(OC)c1	?	?	5%	3.2µM*	-10%
COCCN(C(=O)CCc1nnc(Cc2c[nH]c3ccccc23)o1)C(C)C	17%	-10%	2%	20µM*	57%
O=C(NCCCn1ccnc1)c1nn2c(C(F)(F)F)cc(-c3ccc(Br)cc3)nc2c1Cl	-23%	35µM*	-12%	-5%	59%
Cc1ccc(N/C(N)=N/c2nc3c(c(=O)[nH]2)CCCC3)c(C)c1	-2%	nt	1%	0%	-20%
CCn1nc(C)cc1C(=O)Sc1cccc(Br)c1	6%	?	5%	5.6µM*	-4%
CCCOc1ccc(C2C(=O)N(C3CCCCCC3)CC(=O)N2CCCOCC)cc1OC (stereo not given)	nt	-26%	7%	4%	nt
O=c1[nH]c(=S)n(C2CC2)c(O)c1/C=N/Nc1cccc2ccccc12	37%	-11%	-1%	35µM*	-24%
